Screens (PubChem)
SF1 inhibitor – SF-1 (human) inhibition | Q13285 | CHO-K1 Gal4-SF-1 LBD luciferase reporter | inhibition, % at 10 µM | 65,000 tested, 0.55% active | AID 525;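 active means inhibition above the mean inhibition of all tested compounds plus 3 SD, cut at about 48% in these data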;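 further: 0% = SF-1 transfected cells with DMSO and 100% = mock-transfected cells lacking SF-1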
Target sequence (Q13285 whole entry, looked up, the tested form may be a part): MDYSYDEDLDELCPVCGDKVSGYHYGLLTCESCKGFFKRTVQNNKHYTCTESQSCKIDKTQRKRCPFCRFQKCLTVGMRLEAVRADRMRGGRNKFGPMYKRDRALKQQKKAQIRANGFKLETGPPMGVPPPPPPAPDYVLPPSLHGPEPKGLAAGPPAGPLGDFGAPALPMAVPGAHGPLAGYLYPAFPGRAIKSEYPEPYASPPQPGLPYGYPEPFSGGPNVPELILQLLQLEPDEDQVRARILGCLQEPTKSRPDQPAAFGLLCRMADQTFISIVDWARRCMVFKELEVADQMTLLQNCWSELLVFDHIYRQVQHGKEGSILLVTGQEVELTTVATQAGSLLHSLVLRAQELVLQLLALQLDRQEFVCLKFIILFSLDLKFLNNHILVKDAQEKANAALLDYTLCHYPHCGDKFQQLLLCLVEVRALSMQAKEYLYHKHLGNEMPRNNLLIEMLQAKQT
* = called active by the depositor. This is one part of a sample in which hits are shown more often than they occur.

SMILES	SF1 inhibitor
O=c1c2ccccc2cnn1-c1nc2ccccc2s1	90*
O=c1cc(N2CCN(c3cccc(Cl)c3)CC2)[nH]c(=O)n1C1CCCCC1	80*
CNc1ccccc1-n1ccc(-c2ccccc2)n1	-18
COc1cccc(NC(=O)CSc2ccc3nnc(-c4ccncc4)n3n2)c1	13
CCSc1nnc(NC(=O)c2nn(C(C)C)c(=O)c3ccccc23)s1	8
O=C1CC(N2CCOCC2)C(=O)N1CCc1ccccc1 (stereo not drawn)	9
CC(=O)c1c(C)[nH]c(C(=O)Nc2ccc3c(c2)OCCO3)c1C	-61
Cc1ccc(-c2csc3n[nH]c(=S)n23)cc1	0
O=C(Nc1nccs1)c1ccc(CSc2nnnn2-c2ccccc2)cc1	-41
CCOC(=O)c1sc(NC(=O)c2ccc3ncsc3c2)nc1C	-76
CCc1ccc(-c2nc(CSCC(=O)NCCCN3CCCC3=O)c(C)o2)cc1	63*
CN(C)c1ccc(NC(=S)c2ccccn2)cc1	86*
Cc1cc(=O)[nH]c(N2CCCC2)n1	5
CC(=O)c1ccc(OCC(O)CN2CCN(Cc3ccc4c(c3)OCO4)CC2)cc1 (stereo not drawn)	-27
Cc1ccc(NC(=O)c2ocnc2C)cc1Cl	-72
Cn1c(CSc2nc3ccccc3s2)nc2ccccc21	-71
COc1cccc(N2CCN(C(=O)c3ccc4nc(N5CCCCC5)sc4c3)CC2)c1	-89
CCOc1ccccc1C(=O)N1CCN=C1SC	6
c1c2c(cc3sc(N4CCOCC4)nc13)OCCO2	65*
CCC(C)OC(=O)c1[nH]c2c(c1C)C(=O)CC(c1ccc(N(C)C)cc1)C2 (stereo not drawn)	-57
c1ccc(N2CCN(c3nc4cc5c(cc4s3)OCCO5)CC2)cc1	-61
COc1cccc(NC(=O)COc2ccccc2C(N)=O)c1	-62
COc1ccc(CCNC(=O)c2nonc2N)cc1OC	1
Nc1nc(Cl)nc2c1ncn2[C@H]1C[C@H](O)[C@@H](CO)O1	79*
CCSc1nnc(NC(=O)c2cc3c(s2)CCCC3)s1	-52
SMILES	SF1 inhibitor
Cc1cnc(NC(=O)CSc2nnc(-c3ccccc3)o2)s1	-88
COc1cccc(NC(=O)N2CCC(N3CCCCC3)CC2)c1	21
COCCn1c(C)cc(C(=O)CN2C(=O)NC3(CCCCCCC3)C2=O)c1C	-43
Clc1ccc(-c2nc(-c3ccccn3)no2)cc1Cl	51*
c1ccc2c(c1)CCN(CCCNc1nc3ccccc3n3cnnc13)C2	-16
O=C(Cn1cnc2sc(-c3ccccc3)cc2c1=O)NCc1ccco1	-38
COc1cc2c(cc1NC(=O)CSCC(=O)O)oc1ccccc12	4
O=c1cc(N2CCC(Cc3ccccc3)CC2)[nH]c(=O)n1C1CCCCC1	-3
O=C(Nc1ccc(N2CCOCC2)c(Cl)c1)c1ccc(Br)o1	-67
CCc1ccccc1NC(=O)c1nnn(CC(=O)Nc2ccccc2C)c1N	4
COc1cc(C2C(C#N)=C(C)NC3=C2C(=O)c2ccccc23)cc(OC)c1OC (stereo not drawn)	82*
CCOc1cccc(C(=O)Nc2cccc(-c3nnc(-c4ccc(C)cc4)o3)c2)c1	11
COc1ccc(Nc2ncc3c(n2)CC(c2ccc(OC)cc2)CC3=O)cc1 (stereo not drawn)	10
CCOC(=O)c1c(N)sc(C(=O)Nc2ccc3c(c2)OCO3)c1C	53*
C1=C(C(c2nnnn2C2CCCCC2)N2CCCCC2)COc2ccccc21 (stereo not drawn)	19
O=C(NC1=NCCS1)C1COc2ccccc2O1 (stereo not drawn)	66*
Cc1ccc(-c2nc(-c3ccccc3)no2)c(Cl)c1	70*
CCn1cnc2c1c(=O)n(CC(=O)Nc1cc(C)on1)c(=O)n2Cc1ccccc1	0
c1csc(CSc2nc3ccccc3s2)c1	-52
O=C(NCCCN1CCCCCC1)c1ccc2c(c1)NC(=O)C(N1CCOCC1)S2 (stereo not drawn)	8
CN1CCN(C(=O)c2cccc(COc3cc(Cl)ccc3Cl)c2)CC1	-69
Cc1cc(C(=O)CNCc2ccco2)c(C)n1-c1ccc(F)cc1	-53
O=C(CC1OC(=O)c2ccccc21)c1ccco1 (stereo not drawn)	2
CC1CCCN(c2ccc(C(=O)NCC3CCCO3)cn2)C1 (stereo not drawn)	-58
COCCn1c(C)cc(C(=O)CSc2nnc(C)s2)c1C	68*
SMILES	SF1 inhibitor
COC(=O)Cc1[nH]nc2c1C(c1cccc(OC)c1OC)C(C#N)=C(N)O2 (stereo not drawn)	6
COc1ccc(NC(=O)Cn2c(=O)sc3ccccc32)c(OC)c1	12
C=CCn1c(SCc2c(C)noc2C)nc2cc(C(=O)O)ccc2c1=O	-17
COc1ccc(CNC(=O)CCc2nc(-c3ccccc3F)no2)c(OC)c1	3
Nc1nc(-c2ccc3c(c2)OCCO3)cs1	-64
O=C(CCS(=O)CCC(=O)NCc1ccccc1)NCc1ccccc1	6
CCOP(=O)(c1c(F)c(F)c(F)c(F)c1F)C1(O)CCCCC1 (stereo not drawn)	0
CC1=CC(=C2C(=O)c3ccccc3C2=O)C=C(C)O1	-42
O=C(CN1C(=O)CCSc2ccccc21)Nc1cccc(F)c1	0
Cc1cc(C)nc(-n2nc(C)cc2Nc2ccccc2)n1	20
CS(=O)(=O)c1nc(-c2cccs2)cc(C(F)(F)F)n1	70*
COc1ccc(CC(=O)Nc2cccc(-c3nnc(-c4cccc(C)c4)o3)c2)cc1OC	93*
Cn1cccc1C(=O)OCc1cc(Cl)cc2c1OCOC2	-60
COc1ccc(C(=O)/C=C/Nc2cccc(C)n2)cc1OC	-88
COc1ccc(C)cc1NC(=O)C1CCCN(S(=O)(=O)c2c(C)noc2/C=C/N(C)C)C1 (stereo not drawn)	6
COCCNc1ncnc2c1cnn2-c1ccc(Cl)cc1	-68
CC(C)Oc1ccc(/C(O)=C2/C(=O)C(=O)N(CCN(C)C)C2c2ccco2)cc1 (stereo not drawn)	-28
Cc1ccc(Cl)cc1NC(=O)CSc1nnc(C)n1-c1ccccc1	16
O=C(O)c1cccc(COc2ccccc2Cl)c1	94*
O=c1c2ccccc2nnn1CSc1ccc2c(c1)OCCO2	-77
COc1cc(C2N(c3ccc(Cl)c(Cl)c3)C(=O)C3CCCN32)cc(OC)c1OC (stereo not drawn)	2
CCCCCCC(=O)c1c(C)[nH]c(C(=O)OCC)c1C	-53
CCC(C(=O)N1CCc2ccccc2C1)n1nc(C)n2c(cc3occc32)c1=O (stereo not drawn)	18
Cc1sc(NC(=O)c2ccco2)c(C(c2cccnc2)N2CCN(c3ccc(F)cc3)CC2)c1C (stereo not drawn)	48*
Cc1c(NC(=O)c2cc(=O)[nH]c(=O)[nH]2)c(=O)n(-c2ccccc2)n1C	-3
SMILES	SF1 inhibitor
CCN(c1ccccc1)c1ncnc2c1cnn2-c1ccccc1	-59
CCOC(=O)c1ccc(N2Cc3cc(C)c(C)cc3C2)cc1O	0
CS(=O)(=O)N1CCN(c2nc(-c3ccc(F)cc3)cs2)CC1	-24
OCCOCCNc1ncnc2c1cnn2-c1ccc(Cl)cc1	-64
COC(=O)c1c(C)[nH]c(C(C)=O)c1C	-16
CN(C)c1nc(N)nc(-c2nc3ccccc3s2)n1	-54
O=C(NCCN1CCCCCC1)C1CCC(CNS(=O)(=O)c2cccc3cccnc23)CC1 (stereo not drawn)	-3
Cc1nn(-c2ccccc2)c2sc(C(=O)N(CC(=O)NC(C)(C)C)Cc3ccco3)cc12	-7
O=C(O)c1cccc(COc2ccc(CO)cc2Cl)c1	94*
